Results on 18 compounds are retold here after PubChem BioAssay (EPA / NIEHS).

Each structure is given as a SMILES string. Where “and” joins values, the source holds several entries; their conditions need not be identical. Equal values may be shown once. A structure can be active in one record and inactive in another. Calls of active or inactive are those of the source. The calls were made as follows: active = hit-call score of the fitted dose curve at least 0.9, where 1 is the maximum; inactive = score below 0.9.

Read-out in experiment [1]: Interleukin-6 (IL6), IL6 (gene 3569)
The experiment can be described thus: BSK_CASM3C_IL6: BioMAP Diversity Plus: CASM3C Assay for Interleukin-6 (IL6) Biomarker Activity for (AID 2283040). The conditions noted are these: primary human coronary artery smooth muscle cells; actives raise or lower the signal.

Read-out in experiment [2]: Tissue plasminogen activator (tPA), PLAT (gene 5327)
The experiment can be described thus: BSK_BE3C_tPA: BioMAP Diversity Plus: BE3C Assay for Tissue plasminogen activator (tPA) Biomarker Activity (AID 2283041).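 As to outcome: tPA level quantified by ELISA one day after compound addition.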 The conditions noted are these: primary human bronchial epithelial cells; actives raise or lower the signal. The gist of the method: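 Primary human bronchial epithelial cells in the BE3C system, exposed to compound for 24 h. tPA was quantified by ELISA; DMSO served as baseline, with gain or loss of signal fitted. Cytotoxicity checked in parallel cultures by SRB total-protein staining.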

Read-out in experiment [3]: Interleukin-8 (IL8), CXCL8 (gene 3576)
The experiment can be described thus: BSK_CASM3C_IL8: BioMAP Diversity Plus: CASM3C Assay for Interleukin-8 (IL8) Biomarker Activity (AID 2283042).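 Also: IL-8 protein level quantified by ELISA.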 The conditions noted are these: primary human coronary artery smooth muscle cells; actives raise or lower the signal.

Read-out in experiment [4]: Human Leukocyte Antigen - DR isotype (HLADR), HLA-DRA (gene 3122)
Nature of the experiment: BSK_CASM3C_HLADR: BioMAP Diversity Plus: CASM3C Assay for Human Leukocyte Antigen - DR isotype (HLADR) Biomarker Activity (AID 2283043).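 Also: cell-surface HLA-DR protein level quantified by ELISA.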 To be noted: primary human coronary artery smooth muscle cells; actives raise or lower the signal.

Read-out in experiment [5]: Macrophage colony-stimulating factor (MCSF), CSF1 (gene 1435)
Nature of the experiment: BSK_CASM3C_MCSF: BioMAP Diversity Plus: CASM3C Assay for Macrophage colony-stimulating factor (MCSF) Biomarker Activity (AID 2283044).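 Also: M-CSF protein amount quantified by ELISA after 24 h exposure.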 The conditions noted are these: primary human coronary artery smooth muscle cells; actives raise or lower the signal.

Read-out in experiment [6]: Low-density lipoprotein receptor (LDLR), LDLR (gene 3949)
The experiment can be described thus: BSK_CASM3C_LDLR: BioMAP Diversity Plus: CASM3C Assay for Low-density lipoprotein receptor (LDLR) Biomarker Activity (AID 2283045).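 Also: LDLR protein level on the cell surface quantified by ELISA.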 To be noted: primary human coronary artery smooth muscle cells; actives raise or lower the signal.

Read-out in experiment [7]: Monocyte Chemoattractant Protein-1 (MCP1), CCL2 (gene 6347)
The experiment can be described thus: BSK_CASM3C_MCP1: BioMAP Diversity Plus: CASM3C Assay for Monocyte Chemoattractant Protein-1 (MCP1) Biomarker Activity (AID 2283046).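 Also: MCP-1 level quantified by ELISA 24 h after dosing.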 The conditions noted are these: primary human coronary artery smooth muscle cells; actives raise or lower the signal.

Experiment [8] in a line: BSK_CASM3C_Proliferation: Cell Proliferation Assessment in the BioMAP Diversity Plus: CASM3C Assay (AID 2283047).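 Also: sulforhodamine B total protein stain as relative cell number at 560 nm; sub-confluent cells exposed 48 h before staining; fitted both ways against DMSO so gain or loss of cell number.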 To be noted: primary human coronary artery smooth muscle cells.
Read-out in experiment [9]: Monokine induced gamma interferon (MIG), CXCL9 (gene 4283)
The experiment can be described thus: BSK_CASM3C_MIG: BioMAP Diversity Plus: CASM3C Assay for Monokine induced gamma interferon (MIG) Biomarker Activity (AID 2283048).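 Also: MIG protein level measured by ELISA.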 To be noted: primary human coronary artery smooth muscle cells; actives raise or lower the signal.

Read-out in experiment [10]: serum amyloid A (SAA), SAA1 (gene 6288)
The experiment can be described thus: BSK_CASM3C_SAA: BioMAP Diversity Plus: CASM3C Assay for serum amyloid A (SAA) Biomarker Activity (AID 2283049).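 Also: SAA protein level quantified by ELISA.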 To be noted: primary human coronary artery smooth muscle cells; actives raise or lower the signal.

Consider `FC(F)(F)C(F)(F)C(F)(F)C(F)(F)C(F)(F)CCI`, for which the result in experiment [1], in [2], in [3], in experiment [4], in [5] and in [6] was inactive. Also, the outcome in [7], in experiment [9] and in experiment [10] was inactive. In addition, the AC50 in experiment [8] was 7.99 µM (active) and 30 µM (active).

For `O=C(O)C(F)(F)C(F)(F)F`, the result in experiment [1], in experiment [2], in [3], in [4], in [5] and in [6] was inactive. Further, the outcome in experiment [7], in experiment [8], in experiment [9] and in experiment [10] was inactive.

On to `O=C(O)C(F)(F)C(F)(F)C(F)F`, for which the outcome in experiment [1], in experiment [2], in experiment [3], in experiment [4], in [5] and in [6] was inactive. Also, the outcome in experiment [7], in [8], in experiment [9] and in experiment [10] was inactive. The AC50 in experiment [10] was 5.48 µM (active).

For the compound `FC(F)(F)C(F)(F)C(F)(F)C(F)(F)C(F)(F)C(F)(F)C(F)(F)I`, the outcome in experiment [1], in [2], in experiment [3], in [4], in experiment [5] and in experiment [6] was inactive. Further, the result in experiment [7], in [8], in [9] and in [10] was inactive.

`FC(F)(F)C(F)(F)C(F)(F)C(F)(F)C(F)(F)C(F)(F)C(F)(F)Br`: the outcome in experiment [1], in experiment [2], in experiment [3], in experiment [4], in experiment [5] and in [6] was inactive. Further, the result in experiment [7], in [8], in [9] and in experiment [10] was inactive.

Regarding `O=C(CC(=O)C(F)(F)C(F)(F)F)C(F)(F)F`, the outcome in experiment [1], in experiment [2], in experiment [3], in experiment [4], in experiment [5] and in experiment [6] was inactive. Moreover, the result in experiment [7], in experiment [8], in experiment [9] and in experiment [10] was inactive.

Turning to `CC(CCl)OP(=O)(OC(C)CCl)OC(C)CCl` (stereo unspecified), the outcome in experiment [1], in [2], in experiment [3], in [4], in [6] and in experiment [8] was inactive. Further, the result in experiment [9] and in experiment [10] was inactive. Besides, the values for the AC50 in experiment [5] and in [7] were 0.0398 µM (active) and 0.0191 µM (active), respectively.

Regarding `FC(F)(F)C(F)(F)C(F)(F)N(C(F)(F)C(F)(F)C(F)(F)F)C(F)(F)C(F)(F)C(F)(F)F`, the outcome in experiment [1], in experiment [2], in experiment [3], in experiment [4], in experiment [5] and in experiment [6] was inactive. For the same compound, the result in experiment [7], in experiment [8], in experiment [9] and in experiment [10] was inactive.

`C=CC(F)(F)C(F)(F)C(F)(F)C(F)(F)C(F)(F)C(F)(F)C(F)(F)C(F)(F)F`: the result in [1], in experiment [2], in experiment [3], in experiment [4], in experiment [5] and in experiment [6] was inactive. The outcome in experiment [7], in experiment [8], in [9] and in experiment [10] was inactive.

For the compound `FC(F)(F)C(F)(F)C(F)(F)C(F)(F)C(F)(F)C(F)(F)CC1CO1` (stereo unspecified), the outcome in [1], in experiment [2], in [3], in experiment [4], in experiment [5] and in experiment [6] was inactive. Further, the result in experiment [7], in experiment [8], in [9] and in experiment [10] was inactive.

Consider `CCc1ccc(C(c2ccc(CC)cc2)C(Cl)Cl)cc1`, for which the result in experiment [1], in experiment [3], in [4], in experiment [5], in experiment [6] and in experiment [7] was inactive. Besides, the result in experiment [8], in experiment [9] and in experiment [10] was inactive. Also, the AC50 in [2] was 14.1 µM (active).

With `O=C(O)C=C(C(F)(F)F)C(F)(F)F`, the half-maximal activity concentration (AC50) in experiment [1] is 13.2 µM (active) and 1.37 µM (active); in [2], 8.7 µM (active) and 1.53 µM (active); in experiment [4] it was 9.93 µM (active) and 597 nM (active); in [8], 30 µM (active); in experiment [9], 27.4 µM (active) and 220 nM (active). The outcome in [3], in [5], in [6], in [7] and in experiment [10] was inactive.

Consider `CCN(CC)c1ccc2c(C)cc(=O)oc2c1`, for which the outcome in experiment [1], in [2], in experiment [3], in experiment [4], in experiment [5] and in [7] was inactive. The outcome in experiment [8], in [9] and in experiment [10] was inactive. The AC50 in [6] was 31.3 µM (active).

Regarding `NC(=O)C(F)(F)C(F)(F)C(F)(F)C(F)(F)F`, the result in experiment [1], in experiment [2], in experiment [3], in experiment [4], in experiment [5] and in [6] was inactive. Besides, the result in experiment [7], in experiment [8], in experiment [9] and in [10] was inactive.

As to `CCCCCCC(C)OC(=O)CCCCC(=O)OC(C)CCCCCC` (stereo unspecified), the result in [1], in [2], in [3], in experiment [4], in [5] and in [6] was inactive. Besides, the outcome in [7], in experiment [8], in experiment [9] and in experiment [10] was inactive.

As to `COC(=O)CCC(F)(F)C(F)(F)C(F)(F)C(F)(F)F`, the outcome in [1], in [2], in [3], in experiment [4], in experiment [5] and in experiment [6] was inactive. The outcome in experiment [7], in [8], in experiment [9] and in experiment [10] was inactive.

`CO[Si](OC)(c1ccccc1)c1ccccc1`: the AC50 was 31.5 µM (active) in [1]; 39.1 µM (active) in experiment [4]; 33.2 µM (active) in [5]; 30.8 µM (active) in [6]; 36.7 µM (active) in [7]; 34.2 µM (active) in experiment [8]. For the same compound, the half-maximal activity concentration (AC50) in [10] was 30.9 µM (active). Moreover, the outcome in experiment [2], in experiment [3] and in experiment [9] was inactive.

Turning to `O[Si](c1ccccc1)(c1ccccc1)c1ccccc1`, the outcome in experiment [1], in experiment [2], in experiment [3], in experiment [4], in experiment [5] and in experiment [6] was inactive. In addition, the outcome in experiment [7], in experiment [9] and in experiment [10] was inactive. Besides, in experiment [8], the AC50 is 20 µM (active).
